Bioassay records (PubChem)
RE007 growth inh: less growth of the S. pombe RE007 Vpr strain. S. pombe RE007 Vpr strain, BacTiter-Glo ATP luminescence, 24 h. Potency, µM (series often up to 92.2 µM), inactives show at the top dose activity change, negative = less growth, usual class: inhibitors. 0.21% of 360,000 active. AID 651644; active = well fitted falling curve with a large enough effect; inconclusive = small, poorly fitted or top-dose-only effect; inactive = no such curve, though single readings can be large or run the other way; note: nearly all actives have a fitted effect of over 50% in size
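Fission yeast strain RE007, carrying one chromosomally integrated HIV-1 vpr copy, was seeded at OD 0.01 in PMG+AL medium with 23 nL pinned compound. After 24 h at 30 °C and 99% humidity, viability was read by BacTiter-Glo luminescence.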
Vaccinia mCherry: inhibitors of vaccinia virus infection (mCherry reporter signal); AID 720579; Vaccinia virus mCherry reporter infection, fluorescence; 0.63% of 310,000 active; Potency, µM (series often up to 36.5 µM), without a hit: at the top dose activity change, negative = inhibition, actives largely listed as inhibitors; calls by dose curve; tested in A549 cells; note: nearly all actives have a fitted effect of over 35% in size
LmPK inhibitor: LmPK (Leishmania mexicana) enzyme inhibition. Q27686. purified LmPK, Kinase-Glo ATP luminescence, 1 h. Potency, µM (doses to about 57.5 µM), for inactives: top-dose activity change, negative = inhibition, actives largely listed as inhibitors. 0.37% of 290,000 active
Target sequence (Q27686 whole entry, looked up): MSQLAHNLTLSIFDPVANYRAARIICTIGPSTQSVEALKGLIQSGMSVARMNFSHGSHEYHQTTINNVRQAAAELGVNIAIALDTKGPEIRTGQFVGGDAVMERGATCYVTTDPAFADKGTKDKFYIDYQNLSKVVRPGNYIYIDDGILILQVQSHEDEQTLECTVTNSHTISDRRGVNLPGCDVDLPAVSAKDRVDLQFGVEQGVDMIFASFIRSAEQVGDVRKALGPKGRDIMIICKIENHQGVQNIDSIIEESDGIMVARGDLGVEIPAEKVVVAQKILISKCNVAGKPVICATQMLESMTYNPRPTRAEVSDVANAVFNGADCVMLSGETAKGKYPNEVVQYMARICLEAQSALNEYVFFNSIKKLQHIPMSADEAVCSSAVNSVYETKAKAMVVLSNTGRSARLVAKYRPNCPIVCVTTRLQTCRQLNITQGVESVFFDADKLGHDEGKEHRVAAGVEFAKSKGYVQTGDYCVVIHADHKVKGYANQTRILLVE
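Purified LmPK (0.1 nM) with 0.5 mM PEP and 0.1 mM ADP in imidazole buffer pH 7.2 with MgCl2/KCl, 1 h at room temperature. ATP formed was read by luciferase luminescence and normalized to no-enzyme and uninhibited controls.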
TbPYK inhibitor: inhibitors of Trypanosoma brucei pyruvate kinase. 0.12% of 410,000 active. Potency, µM (highest dose often 76.8 µM), inactives show top-dose activity, negative = inhibition, most hits filed as inhibitors. TbPYK enzyme, Kinase-Glo Plus ATP luminescence, 45 min. Q57TT1; note: nearly all actives have a fitted effect of over 50% in size
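In this concentration-response screen, enzyme-free wells defined baseline while DMSO plates tracked drift. Each reaction combined TbPYK, substrate, compound and 130 uM ADP for 45 min at room temperature. Kinase-Glo Plus luminescence gave the signal.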
Vaccinia Venus: inhibitors of vaccinia virus (Venus reporter); Vaccinia virus Venus reporter expression, fluorescence; Potency, µM (titrated, usually from 36.5 µM), inactives show at the top dose activity change, negative = inhibition, hits mostly inhibitors; 0.46% of 330,000 active; AID 720580; calls by dose curve; tested in A549 cells; note: nearly all actives have a fitted effect of over 30% in size
AMA1 RON2 block: inhibitors of Plasmodium falciparum AMA1-RON2 interaction. Potency, µM (top dose mostly 58.2 µM), inactives show at the highest dose activity change, negative = inhibition, usual class: inhibitors. AID 720542. AlphaScreen AMA1-biotinylated RON2 peptide binding. 0.2% of 360,000 active;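 note: 0% = vehicle wells and -100% = peptide control; nearly all actives have a fitted effect of over 45% in size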
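AMA1 (3D7) with his tag at 25 nM final met compounds first, then biotinylated RON2 peptide at 25 nM; detection used donor plus acceptor beads, 10 µg/mL apiece, read by AlphaScreen after 30 min at room temperature.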
Starred values were filed as active, the others as inactive; i = inactive; ? = inconclusive; nt = no result given; [ ] = remark or other dose. Only some compounds are listed: those with a hit (about 1.3% of all), similar ones and a draw of the others. Unless noted, calls come from the whole dose curve; as a rule, active = well fitted curve in the direction sought with a large enough effect; inconclusive = small, poorly fitted or top-dose-only effect, or another doubt; inactive = no such curve, though single readings can be large; an effect the other way counts as inactive or inconclusive. Unless noted, % is set by controls: 0 for no effect and ±100 for the full control effect; potency is the fitted concentration of half-maximal effect.

SMILES | RE007 growth inh | Vaccinia mCherry | LmPK inhibitor | TbPYK inhibitor | Vaccinia Venus | AMA1 RON2 block
Fc1ccc(NC(=S)Nc2ccc(F)c(Cl)c2)cc1Cl | -6.5% | ? | 2.8% | -3.7% | 10µM* | 21.4%
Cc1cccnc1C(NC(=O)C1CCN(Cc2cn(C)c3ccccc23)CC1)c1ccc(Cl)cc1 (centres undefined) | 14.4% | 14.1µM* | nt | 7.6% | 11.2µM* | -14.3%
CC[N+](CC)(CC)c1ccc(/C=C/c2ccc3ccccc3n2)cc1 | nt | i | nt | nt | i | nt
CCn1c(=O)cc(OCC(=O)NCc2ccc(F)cc2Cl)c2ccccc21 | nt | -14.2% | nt | 0.4% | -9.1% | nt
Cc1ccc(-c2n[nH]c(=S)n2/N=C/c2cccn2C)cc1 | 4.1% | 20.1% | 7.94µM* | 5.01µM* | 14.6% | 63.5%
CCCCC(CC)C(=O)Nc1ncc([N+](=O)[O-])s1 (centres undefined) | -16.5% | 10µM* | -0.4% | -7.6% | ? | 15.7%
COc1ccc2nc(NC(=O)Nc3ccccc3OC)sc2c1 | -4.6% | ? | 0.7% | -1.7% | -20.6% | -2.5%
CC(=O)c1cc(NC(=O)c2ccccc2)c(=O)oc1C | -4.8% | -14.4% | -11.1% | -13.7% | -7.1% | 7.4%
CN(C)[C@@H]1C(=O)C(C(N)=O)=C(O)[C@@]2(O)C(=O)C3=C(O)c4c(O)cccc4[C@@](C)(O)[C@H]3[C@H](O)[C@@H]12 | 9.2%[18.4 µM] | i | -1.2% | -15.4% | -2.0% | 1µM*
CCc1ccccc1N(C)C(=O)c1cc2c(=O)oc3ccccc3c2s1 | nt | -9.0% | nt | -1.2% | 2.51µM* | nt
O=C(O)CSC1CC(=O)N(c2ccc(Cl)c(Cl)c2)C1=O (centres undefined) | 11.2µM* | nt | 1.2% | 7.4% | -9.6% | -0.6%
CCCCCCC[n+]1ccc(/C=C/c2c[nH]c3ccccc23)c2ccccc21 | nt | i | nt | nt | i | nt
CCC(=O)Oc1ccc(-c2nc(-c3cccnc3)no2)cc1 | ? | nt | 7.94µM* | -19.8% | nt | -8.0%
O=S(=O)(CCN1CCN(c2ccccc2O)CC1)c1ccc(Cl)cc1 | 0.3% | ? | nt | -2.8% | ? | 11.7%
C/C(=N/NC(=O)c1ccccn1)c1ccco1 | -12.1% | -22.7% | 14.1µM* | ? | -4.0% | 5.2%
O=C(c1ccc(Br)cc1)N1CCN(Cc2ccccc2)CC1 | -16.2% | -3.0% | 10.3% | -6.8% | -14.2% | -5.3%
NNc1ccc2c(C(F)(F)F)cc(C(F)(F)F)nc2n1 | -2.5% | -6.2% | 3.5% | -3.7% | -5.0% | 100.0%
COC(=O)C1CCN(C2=C(NS(=O)(=O)c3ccc(Cl)cc3)C(=O)c3ccccc3C2=O)CC1 | -11.7% | ? | -23.8% | -3.5% | -3.5% | 20µM*
CN(CCO)C(=O)c1cn(C2CCCN(Cc3ccc4ccccc4c3)C2)nn1 (centres undefined) | nt | i | nt | nt | -11.7% | nt
Cc1cccc(OCCC(=O)NO)c1 | nt | -11.6% | nt | nt | -3.5% | nt
Cc1[nH]c2ccccc2c1/C=C/c1cc[n+](C)cc1 | ? | -21.9% | -4.7% | -3.8% | 27.0% | -10.3%
C=CCn1c(CSc2nnc(-c3ccccc3)n2C)n[nH]c1=S | 5.3% | -23.6%[7.34 µM] | -4.9% | -22.5% | -1.2%[7.34 µM] | 31.9%
CN(Cc1cccc2ncccc12)C(=O)c1cnn(-c2ncc3c(n2)-c2ccccc2CC3)c1C1CC1 | nt | -29.0% | nt | nt | ? | nt
CCCSc1nc2c(cnn2-c2ccc(C)cc2)c(=O)[nH]1 | -12.8% | ? | -1.0% | -1.1% | 28.2µM* | 5.1%
C/C(=N\NC(=O)c1n[nH]c2c1CCC2)c1ccco1 | -9.3% | i | 15.8µM* | ? | -0.5% | 4.2%
SMILES | RE007 growth inh | Vaccinia mCherry | LmPK inhibitor | TbPYK inhibitor | Vaccinia Venus | AMA1 RON2 block
CC(C)=CCc1c(O)ccc(C(=O)Cc2ccccc2)c1O | 35.5µM* | ? | 2.7% | 0.1% | ? | -1.7%
S=c1[nH]nc(-c2ccccc2)n1/N=C/c1cccs1 | -12.7% | i | ? | 11.2µM* | -4.6% | 9.5%
CCN(CC)CCC(=O)N1C/C(=C/c2ccccc2)C(=O)/C(=C\c2ccccc2)C1 | -14.4% | ? | nt | -11.6% | ? | 0.7%
O=C(NN=C1CCCC1)c1[nH]c2ccc(Br)cc2c1-c1ccccc1 | 10.2% | 11.2µM* | 1.4% | 8.4% | ? | 55.3%
CC(CSC(=O)c1ccccc1)C(=O)N1CC(Sc2ccccc2)CC1C(=O)O (centres undefined) | nt | nt | nt | 0.0% | nt | nt
COc1ccccc1CNC(=O)c1ccc2nc3[nH]c4ccccc4c3nc2c1 | 2.4% | 8.91µM* | -3.9% | -8.6% | 10µM* | -23.6%
Cc1ncc2c(c1CNC(=O)c1cncs1)CCN(C(=O)c1ccc(C(F)(F)F)cc1)C2 | nt | -7.4% | nt | nt | -0.8% | nt
COc1ccc(C(=O)N/N=C/C23CC[C@@H](O)CC2(O)CC[C@@H]2[C@@H]3CCC3(C)C(C4=CC(=O)OC4)CCC23O)cc1 (some centres undefined) | 20.3% | nt | 1.4% | 1.7% | nt | 5.9%
COC(=O)c1cc(CNC(=O)c2ccc(N(C)C)cc2)cc(NC(=O)c2ccccc2Cl)c1 | nt | -2.9% | nt | nt | 0.0% | nt
COc1cc2c(cc1OC)CN(C(=O)[C@@H]1C[C@H](NCc3cn(C)c4ccccc34)CN1C1Cc3ccccc3C1)CC2 | nt | -0.7% | nt | nt | 1.1% | nt
COc1ccccc1N(C)c1cc2c(c3c1ccn3C)C1CCC2C1 (centres undefined) | -7.7% | 64.1% | nt | -2.1% | 5.9% | 12.6µM*
C=Cc1ccc(CN2C(=O)c3ccccc3Sc3ccc(C(=O)OCc4ccco4)cc32)cc1 | nt | -11.3% | nt | -5.8% | -2.8% | nt
Cc1ccc(C(=O)ONc2ccc(N=O)cc2)cc1 | 5.62µM* | 15.2% | 10µM* | ? | 5.7% | 0.9%
CC1CN(CC(=O)NCCC2COc3ccccc3O2)Cc2cc(Cl)ccc2O1 (centres undefined) | nt | -7.2% | nt | nt | -3.1% | nt
CCOC(=O)c1sc(NC(=O)Nc2ccccc2)cc1C | -1.7% | 15.8µM* | -11.0% | -0.6% | 12.6µM* | 9.4%
O=C(NC1CCCC1)c1cn(C2CCCN(Cc3ccc4c(c3)OCCO4)C2)nn1 (centres undefined) | nt | 1.0% | nt | nt | 2.2% | nt
O=C1[C@@H]2C(c3cccnc3)=NO[C@@H]2C(=O)N1c1ccc2ccccc2c1 | 14.1µM* | -1.1% | -1.9% | -8.0% | -10.9% | -4.2%
O=C(CN1Cc2ccccc2OC(c2ccsc2)C1)N1CCC(c2nc3ccccc3[nH]2)CC1 (centres undefined) | nt | -16.9% | nt | nt | -11.6% | nt
Cc1cc(C(C)(C)CC(C)(C)C)ccc1OCCOCC[N+](C)(C)Cc1ccccc1 | 3.0%[18.4 µM] | 10µM* | nt | -8.9% | 10µM* | -16.0%
CCCCCCC[n+]1ccc(/C=C/c2c(C)[nH]c3ccccc23)cc1 | nt | 28.2µM* | nt | nt | 256.1% | nt
CC(=O)c1cc2c(=O)c3cc(C)ccc3oc2nc1C | -13.7% | nt | 14.1µM* | -16.0% | -23.9% | 4.9%
CSc1ccccc1C(=O)NCC1Cc2cc(F)cc(-c3cnccn3)c2O1 (centres undefined) | nt | -14.6% | nt | nt | -7.4% | nt
O=S(=O)(CCN1CCSCC1)c1ccccc1 | -0.6% | 12.6µM* | -5.5% | 0.6% | ? | -12.4%
